Data: PubChem BioAssay
Activity calls are given as the source filed them.

Tests used:
Albumin (Bos taurus) = Albumin (Bos taurus) (UniProt P02769); test: compounds binding labelled BSA control protein – biochemical, small-molecule microarray, Alexa647 label, 635/667 nm fluorescence, artefact control for SMM control protein annotation, profiling panel (AID 1118); settings: BSA-A647 binding, fluorescence 635 nm, higher = more signal;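 note: score merges 667 nm emission intensity and signal-to-noise per printed compound spot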
Chain of Albumin (Bos taurus) (P02769 whole entry, looked up): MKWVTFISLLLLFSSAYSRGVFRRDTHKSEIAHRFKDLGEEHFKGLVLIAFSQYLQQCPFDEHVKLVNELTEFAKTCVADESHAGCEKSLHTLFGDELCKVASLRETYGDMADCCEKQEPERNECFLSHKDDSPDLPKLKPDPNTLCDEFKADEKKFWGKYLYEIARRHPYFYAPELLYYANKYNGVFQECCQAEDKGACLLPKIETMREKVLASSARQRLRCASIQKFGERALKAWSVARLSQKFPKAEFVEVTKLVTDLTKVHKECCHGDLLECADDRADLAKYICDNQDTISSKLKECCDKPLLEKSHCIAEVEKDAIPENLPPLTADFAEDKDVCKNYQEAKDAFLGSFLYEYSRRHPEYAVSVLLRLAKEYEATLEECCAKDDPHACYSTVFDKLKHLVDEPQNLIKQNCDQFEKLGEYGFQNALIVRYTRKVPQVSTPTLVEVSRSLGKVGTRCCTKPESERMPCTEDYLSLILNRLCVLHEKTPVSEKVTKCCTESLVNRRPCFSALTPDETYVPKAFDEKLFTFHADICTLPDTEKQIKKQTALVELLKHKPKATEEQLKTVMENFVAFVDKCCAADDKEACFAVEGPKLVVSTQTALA

[1] = probe aXIP binding to arrayed compounds – biochemical, NeuroSMM set, 635/667 nm fluorescence, primary screen (AID 1119); settings: small-molecule microarray, higher = more signal, called active from +8 up or from −8 down;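 note: probe is the protein aXip251-270 applied at 1 µg/mL to compound-printed slides; binding of probe to printed compounds measured as 667 nm fluorescence plus signal to noise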
[2] = probe aNOTCH3 binding on compound microarray – biochemical, small-molecule microarray, 635/667 nm fluorescence, primary screen (AID 1120); settings: higher = more signal;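 note: probe is a biotin-tagged antibody raised against NOTCH3 rather than NOTCH3 protein; score merges spot fluorescence near 667 nm with spot signal to noise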
[3] = probe aNOTCH2 binding on compound microarray – biochemical, small-molecule microarray, 635/667 nm fluorescence, primary screen (AID 1121); settings: higher = more signal;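 note: score merges feature fluorescence read at 667 nm with its signal to noise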
[4] = target: Carbonic anhydrase 2 (Homo sapiens) (UniProt P00918); test: compounds binding carbonic anhydrase 2 – biochemical, small-molecule microarray, Alexa647-labelled CAII, profiling panel (AID 1122); settings: CAII-A647 binding fluorescence, higher = more signal
[5] = COS7 lysate on small-molecule microarray, probe aHis, 635 nm (AID 1123); settings: COS7 cell lysate, fluorescence, higher = more signal;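 note: z-score combines 667nm fluorescence intensity with signal-to-noise per printed compound spot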
[6] = probe aLAP1 signal on lysate-treated microarray – cell lysate, small-molecule microarray, COS7 lysate, primary screen (AID 1124); settings: probe aLAP1, fluorescence, higher = more signal;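 note: lysate comes from COS7 cells expressing LAP1 and is applied at 0.3 µg/mL; score merges spot fluorescence near 667 nm with signal-to-noise over triplicate slides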
Sam68 (KHDRBS1) = test: compounds binding KHDRBS1 protein – biochemical, small-molecule microarray, 635 nm fluorescence, primary screen (AID 1125); settings: higher = more signal;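 note: score merges 667 nm channel intensity with signal to noise over triplicate slides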
[7] = system: Chordin-like protein 2 (CHRDL2); test: compounds binding chordin-like 2 – biochemical, small-molecule microarray, 635 nm fluorescence, primary screen (AID 1126); settings: fluorescence 635 nm, higher = more signal;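 note: printed compound slides probed with Chrdl2 protein at 4 µg/mL for 1 h at 4 C; score merges 667 nm emission intensity with signal to noise over three replicate slides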
[8] = target: Concanavalin-A (Canavalia ensiformis) (UniProt P02866); test: compounds binding concanavalin A lectin – biochemical, small-molecule microarray, Alexa647 label, 635 nm, artefact control for SMM control protein annotation, primary screen (AID 1127); settings: ConA-A647 binding fluorescence, higher = more signal;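 note: z combines 667 nm emission intensity with signal-to-noise across three replicate slides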
Chain of Concanavalin-A (Canavalia ensiformis) (P02866 whole entry, looked up): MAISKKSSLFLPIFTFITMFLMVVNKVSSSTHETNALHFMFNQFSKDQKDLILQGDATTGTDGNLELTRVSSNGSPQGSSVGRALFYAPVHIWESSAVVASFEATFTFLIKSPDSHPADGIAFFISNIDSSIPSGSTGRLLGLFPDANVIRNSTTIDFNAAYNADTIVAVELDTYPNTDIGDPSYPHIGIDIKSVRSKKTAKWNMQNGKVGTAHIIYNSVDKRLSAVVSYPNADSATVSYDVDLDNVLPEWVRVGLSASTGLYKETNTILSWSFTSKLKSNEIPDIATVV

[9] = compounds binding Alexa647 anti-His antibody – biochemical, small-molecule microarray, 635 nm fluorescence, artefact control for SMM control protein annotation, primary screen (AID 1128); settings: higher = more signal;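 note: score merges feature fluorescence with signal-to-noise for each printed compound spot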
[10] = system: Human papillomavirus type 1a E7 protein (residues 1-88); test: HPV1a E7 small-molecule binders, primary screen, biochemical, small-molecule microarray, residues 1-88, 635 nm (AID 1129); settings: small-molecule microarray binding, fluorescence 635 nm; higher = more signal
[11] = target: Focal adhesion kinase 1 (Homo sapiens) (UniProt Q05397); test: PTK2 protein binding on printed compound slides – biochemical, small-molecule microarray, 635/667 nm fluorescence, BSA, DTT, primary screen (AID 1130); settings: 635 nm fluorescence, higher = more signal;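 note: composite of spot emission at 667 nm and signal to noise over triplicate slides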
Chain of Focal adhesion kinase 1 (Homo sapiens) (Q05397 whole entry, looked up): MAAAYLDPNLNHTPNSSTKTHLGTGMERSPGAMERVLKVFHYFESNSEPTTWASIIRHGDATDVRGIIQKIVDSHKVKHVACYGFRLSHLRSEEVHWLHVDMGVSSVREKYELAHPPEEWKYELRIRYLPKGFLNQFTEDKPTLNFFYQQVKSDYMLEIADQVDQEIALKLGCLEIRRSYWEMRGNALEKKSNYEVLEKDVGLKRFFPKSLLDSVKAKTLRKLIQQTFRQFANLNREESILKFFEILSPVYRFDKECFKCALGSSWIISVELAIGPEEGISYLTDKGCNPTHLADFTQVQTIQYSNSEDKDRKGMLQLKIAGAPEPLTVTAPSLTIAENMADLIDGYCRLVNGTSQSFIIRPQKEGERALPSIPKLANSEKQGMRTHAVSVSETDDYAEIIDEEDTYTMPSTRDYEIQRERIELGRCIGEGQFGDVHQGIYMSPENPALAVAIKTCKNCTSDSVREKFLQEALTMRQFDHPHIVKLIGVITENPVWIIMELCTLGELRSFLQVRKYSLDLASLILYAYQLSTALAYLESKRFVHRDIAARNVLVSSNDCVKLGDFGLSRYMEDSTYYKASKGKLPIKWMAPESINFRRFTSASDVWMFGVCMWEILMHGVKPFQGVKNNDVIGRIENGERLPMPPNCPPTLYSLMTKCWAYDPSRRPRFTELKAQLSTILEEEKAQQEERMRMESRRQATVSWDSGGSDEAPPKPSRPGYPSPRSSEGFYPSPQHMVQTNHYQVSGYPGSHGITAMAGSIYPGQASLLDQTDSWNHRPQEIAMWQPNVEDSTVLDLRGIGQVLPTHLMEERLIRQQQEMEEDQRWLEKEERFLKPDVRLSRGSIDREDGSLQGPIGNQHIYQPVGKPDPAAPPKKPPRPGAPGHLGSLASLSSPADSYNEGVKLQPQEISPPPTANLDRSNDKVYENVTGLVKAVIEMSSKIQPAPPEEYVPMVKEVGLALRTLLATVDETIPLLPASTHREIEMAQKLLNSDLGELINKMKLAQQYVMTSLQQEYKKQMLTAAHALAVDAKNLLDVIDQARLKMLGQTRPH

[12] = system: Fibrinogen (Alexa647-labelled); test: Alexa647-fibrinogen binding to printed small molecules – biochemical, small-molecule microarray, 635/667 nm fluorescence, artefact control for SMM control-protein annotation, profiling panel (AID 1131); settings: fibrinogen-A647 binding fluorescence, higher = more signal;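 note: z-score merges 667 nm fluorescence with per-spot signal-to-noise over triplicate slides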
[13] = target: Follistatin (Homo sapiens) (UniProt P19883); test: FST protein binding to printed compounds – biochemical, small-molecule microarray, 635/667 nm fluorescence, primary screen (AID 1132); settings: 635 nm fluorescence, higher = more signal
Chain of Follistatin (Homo sapiens) (P19883 whole entry, looked up): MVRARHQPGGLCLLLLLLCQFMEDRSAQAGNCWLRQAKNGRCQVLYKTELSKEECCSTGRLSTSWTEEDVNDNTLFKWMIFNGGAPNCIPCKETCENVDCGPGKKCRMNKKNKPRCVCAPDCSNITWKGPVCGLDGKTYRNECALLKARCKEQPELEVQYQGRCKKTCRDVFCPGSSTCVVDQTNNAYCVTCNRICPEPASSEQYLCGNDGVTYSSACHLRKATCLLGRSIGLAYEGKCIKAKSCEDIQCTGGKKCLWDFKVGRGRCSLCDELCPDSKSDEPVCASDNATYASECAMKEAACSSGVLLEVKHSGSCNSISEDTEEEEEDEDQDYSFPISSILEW

[14] = target: Fibroblast growth factor 2 (Homo sapiens) (UniProt P09038); test: basic fibroblast growth factor binding to printed compounds – biochemical, small-molecule microarray, 635/667 nm fluorescence, primary screen (AID 1133); settings: FGF2, fluorescence 635/667, higher = more signal
Chain of Fibroblast growth factor 2 (Homo sapiens) (P09038 whole entry, looked up): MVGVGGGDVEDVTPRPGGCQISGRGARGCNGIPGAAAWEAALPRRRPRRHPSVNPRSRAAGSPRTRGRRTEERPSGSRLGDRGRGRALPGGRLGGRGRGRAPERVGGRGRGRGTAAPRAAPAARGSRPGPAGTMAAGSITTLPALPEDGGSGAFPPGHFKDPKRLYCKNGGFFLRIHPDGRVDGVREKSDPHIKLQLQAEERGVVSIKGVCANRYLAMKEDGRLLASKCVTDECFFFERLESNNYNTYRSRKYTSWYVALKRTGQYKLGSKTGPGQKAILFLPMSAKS

[15] = JC-1 mitochondrial potential readout, lung cancer cells – cell-based, A549, JC-1 fluorescence, basal, 24 h, 100 nL, profiling panel (AID 1138); settings: higher = more signal;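 note: A549 lung adenocarcinoma cells under basal conditions with no added stimulus; test concentration not given here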
Lefty1 = Lefty1 protein binding to printed compounds – biochemical, small-molecule microarray, 635/667 nm fluorescence, primary screen (AID 1139); settings: fluorescence 635/667, higher = more signal
[16] = system: wheat germ agglutinin (Triticum aestivum), Alexa647-labelled; test: Alexa647-WGA lectin binding to printed small molecules – biochemical, small-molecule microarray, 635/667 nm fluorescence, artefact control for SMM control-protein annotation, profiling panel (AID 1140); settings: WGA-A647 binding, 635 nm fluorescence, higher = more signal;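 note: score merges 667 nm feature emission with signal to noise over triplicate slides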
[17] = target: Luciferin 4-monooxygenase (Photinus pyralis) (UniProt P08659); test: inhibition of purified Photinus pyralis luciferase – biochemical, luminescence, purified enzyme, 2006 set, primary screen (AID 1141); settings: purified firefly luciferase, SteadyGlo luminescence, 30 min; higher = more signal, called active from +8 up or from −8 down;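 note: cell-free assay with purified firefly luciferase at 100 ng per well in PBS; test concentration not given here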
Chain of Luciferin 4-monooxygenase (Photinus pyralis) (P08659 whole entry, looked up): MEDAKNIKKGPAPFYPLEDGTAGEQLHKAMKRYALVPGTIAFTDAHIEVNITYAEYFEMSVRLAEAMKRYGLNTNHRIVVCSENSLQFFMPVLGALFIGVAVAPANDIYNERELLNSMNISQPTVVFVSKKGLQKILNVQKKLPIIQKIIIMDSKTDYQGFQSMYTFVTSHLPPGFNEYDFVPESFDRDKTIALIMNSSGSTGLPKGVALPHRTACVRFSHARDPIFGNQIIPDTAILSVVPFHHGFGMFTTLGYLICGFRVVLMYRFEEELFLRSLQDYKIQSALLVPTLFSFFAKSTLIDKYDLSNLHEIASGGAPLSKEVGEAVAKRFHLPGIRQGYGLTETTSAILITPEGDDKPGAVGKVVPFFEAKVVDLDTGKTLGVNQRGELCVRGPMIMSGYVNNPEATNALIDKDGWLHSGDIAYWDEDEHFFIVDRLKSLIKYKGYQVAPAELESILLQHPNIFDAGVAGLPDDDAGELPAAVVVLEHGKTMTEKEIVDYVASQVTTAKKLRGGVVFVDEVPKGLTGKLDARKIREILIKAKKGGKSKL

Row | Structure (SMILES) | composite z-score (Albumin (Bos taurus)) | composite Z-score [1] | composite z-score [2] | composite z-score [3] | composite z-score [4] | composite z-score [5] | composite z-score [6] | composite z-score (Sam68 (KHDRBS1)) | composite z-score [7] | composite z-score [8] | composite z-score [9] | composite z-score [10] | composite z-score [11] | composite z-score [12] | composite z-score [13] | composite z-score [14] | z-score [15] | composite z-score (Lefty1) | composite z-score [16] | z-score [17]
1 | CN(C)CCCNC(=O)[C@@]1(C)c2ccccc2C(=O)N(Cc2cc(F)cc(C(F)(F)F)c2)[C@H]1c1ccc(CO)cc1 | 0.56 | 0.101 (inactive) | -0.159 | -0.0895 | 0.769 | -0.065 | 0.457 | 0.303 | -1.66 | -0.282 | -0.731 | -0.358 | 0.63 | -0.0121 | -0.673 | -0.67 | -0.202 | -0.91 | 0.397 | -0.0378 (inactive)
2 | Cc1ccc(S[C@]2(C(=O)NCC(C)C)CC(=O)N(Cc3cc(C(F)(F)F)cc(C(F)(F)F)c3)[C@@H]2c2ccc(CO)cc2I)cc1 | 0.0274 | 0.786 (inactive) | -0.188 | -0.0415 | 0.89 | 0.234 | 0.77 | -0.47 | -1.76 | -1.39 | -0.316 | -1.08 | -0.55 | -0.819 | -1.59 | -1.1 | -0.553 | -2.21 | -0.192 | 0.328 (inactive)
3 | CC(C)(C)C(=O)N[C@@H](c1ccc(Cl)cc1)[C@]1(C)C[C@H]1C1CCCCC1 | 0.886 | -0.149 (inactive) | 0.449 | 0.347 | 0.505 | 2.12 | 0.968 | 1.29 | -0.319 | 1.19 | 0.893 | 1.21 | 1.19 | 1.02 | 0.279 | -0.386 | 2.63 | -0.775 | 0.537 | 0.542 (inactive)
4 | CCCCCN1CC=CC23O[C@@H]4/C=C\CCCOC(=O)C4[C@H]2C(=O)N(CCCO)[C@@H]3C1=O (stereo not given in full) | 0.433 | -0.0981 (inactive) | -0.095 | -0.104 | 0.689 | 1.82 | 1.04 | 0.798 | -0.343 | 0.256 | 2.06 | 1.3 | 1.23 | -0.965 | -0.162 | -0.281 | -0.564 | 0.157 | 0.197 | -2.41 (inactive)
5 | COC(=O)C(CC#Cc1ccc2c(c1)[C@]1(C(=O)N2)[C@H](c2ccc(O)cc2)N2[C@H](c3ccccc3)[C@H](c3ccccc3)OC(=O)[C@H]2[C@@H]1C(=O)Nc1nc2ccccc2s1)C(=O)OC | 0.847 | -0.516 (inactive) | 0.138 | -0.0454 | 0.556 | 2.21 | 0.445 | 1.31 | 0.806 | 1.12 | 1.8 | 1.22 | 0.833 | 0.96 | 1.1 | 1.22 | -1.7 | 1.23 | 0.471 | -1.63 (inactive)
6 | O=C(c1ccccc1)N1Cc2ccccc2[C@@H]2OC(c3ccc(OCCCO)cc3)=N[C@]2(Cc2ccccc2)C1=O | 0.383 | 0.07 (inactive) | 0.225 | -0.18 | 0.554 | 1.38 | 0.482 | 1.31 | 0.061 | 1.13 | 2.33 | 1.19 | 0.319 | 0.924 | 1.32 | 1.02 | -0.411 | 0.838 | 0.765 | -0.976 (inactive)
7 | O=C1C2C=CC(C(O)C3CCCCC3)N(Nc3ccc([N+](=O)[O-])cc3)C2C(=O)N1c1ccccc1 (stereo not given) | 0.674 | -0.0746 (inactive) | -0.366 | -0.197 | 0.57 | 2.53 | 0.499 | 1.29 | -1.2 | 0.909 | 3.32 | 1.21 | 0.539 | 0.959 | -0.647 | -1.58 | -1.72 | -0.153 | 0.823 | 0.618 (inactive)
8 | COc1ccc([Si](C)(C)[C@H]2[C@H](CC(=O)N3Cc4ccccc4C[C@H]3CO)O[C@@]3(C(=O)N(Cc4ccc(N5CCC5=O)cc4)c4ccccc43)[C@@H]2C)cc1 | 0.402 | -0.39 (inactive) | -0.0014 | 0.581 | 0.516 | 1.51 | 1.19 | 1.29 | 1.4 | 1.13 | 1.72 | 1.13 | 1.12 | 0.42 | 1.33 | 1.32 | 1.11 | 1.56 | 0.104 | 0.511 (inactive)
9 | CC(C)(C)OC(=O)CC[C@]1(C(=O)O)N=C(c2ccc(OCCCO)cc2)O[C@H]1c1ccccc1N=[N+]=[N-] | 0.82 | 0.653 (inactive) | 0.786 | 0.473 | 0.838 | 2.95 | 0.781 | 0.889 | 0.0588 | 0.663 | 1.95 | 0.815 | 0.238 | 0.882 | 0.891 | 0.0606 | -0.974 | -0.811 | 0.963 | -10.5 (active)
